Active and inactive are the calls of the source.
Columns and labels:
[1] = test system: Plasmodium falciparum Sir2 (PF13_0152, Sir2A); experiment: Plasmodium falciparum Sir2A binding compounds – biochemical, small-molecule microarray, 635 nm fluorescence, primary screen (AID 1098); conditions: fluorescence 635 nm, higher = more signal;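 also: score merges spot fluorescence intensity with its signal-to-noise ratio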
[2] = probe aDKK1 binding to arrayed compounds – biochemical, biotinylated probe, 635/667 nm fluorescence, primary screen (AID 1099); conditions: small-molecule microarray, higher = more signal;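 also: score merges 667nm spot fluorescence with signal to noise across triplicate slides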
[3] = probe aCHRDL2 binding to arrayed compounds – biochemical, biotinylated probe, 635/667 nm fluorescence, primary screen (AID 1100); conditions: small-molecule microarray, higher = more signal
[4] = change in splice reporter luminescence, either direction, cell-based, HEK293, spliceosome inhibition project, primary screen (AID 1101); conditions: HEK293 splicing luciferase reporter, 24 h, higher = more signal, called active from +8 up or from −8 down;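 also: HEK293 cells carrying a splicing-competent luciferase reporter gene; test concentration not given here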
[5] = biological target: Fibroblast growth factor 10 (Homo sapiens) (UniProt O15520); experiment: compounds binding fibroblast growth factor 10 – biochemical, small-molecule microarray, 635 nm fluorescence, primary screen (AID 1102); conditions: FGF10 binding, fluorescence 635 nm, higher = more signal
Fibroblast growth factor 10 (Homo sapiens), sequence (O15520 whole entry, looked up): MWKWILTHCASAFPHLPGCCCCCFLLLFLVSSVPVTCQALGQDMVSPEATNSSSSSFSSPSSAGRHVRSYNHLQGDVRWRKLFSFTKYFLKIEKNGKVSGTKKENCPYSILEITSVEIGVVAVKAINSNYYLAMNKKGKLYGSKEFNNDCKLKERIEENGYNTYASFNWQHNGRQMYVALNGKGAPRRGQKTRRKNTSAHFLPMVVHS

[6] = test system: glycogen synthase kinase-3 (GSK3A per assay name; protocol says GSK3B); experiment: compounds binding glycogen synthase kinase-3 – biochemical, small-molecule microarray, 635 nm fluorescence, GSK3A, primary screen (AID 1103); conditions: fluorescence 635 nm, higher = more signal; also: the record names both GSK3A and GSK3B
[7] = biological target: Epidermal growth factor receptor (Homo sapiens) (UniProt P00533); experiment: compounds binding epidermal growth factor receptor – biochemical, small-molecule microarray, 635 nm fluorescence, primary screen (AID 1104); conditions: EGFR binding, higher = more signal;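 also: score merges 667 nm emission intensity with spot signal to noise over triplicate slides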
Epidermal growth factor receptor (Homo sapiens), sequence (P00533 whole entry, looked up): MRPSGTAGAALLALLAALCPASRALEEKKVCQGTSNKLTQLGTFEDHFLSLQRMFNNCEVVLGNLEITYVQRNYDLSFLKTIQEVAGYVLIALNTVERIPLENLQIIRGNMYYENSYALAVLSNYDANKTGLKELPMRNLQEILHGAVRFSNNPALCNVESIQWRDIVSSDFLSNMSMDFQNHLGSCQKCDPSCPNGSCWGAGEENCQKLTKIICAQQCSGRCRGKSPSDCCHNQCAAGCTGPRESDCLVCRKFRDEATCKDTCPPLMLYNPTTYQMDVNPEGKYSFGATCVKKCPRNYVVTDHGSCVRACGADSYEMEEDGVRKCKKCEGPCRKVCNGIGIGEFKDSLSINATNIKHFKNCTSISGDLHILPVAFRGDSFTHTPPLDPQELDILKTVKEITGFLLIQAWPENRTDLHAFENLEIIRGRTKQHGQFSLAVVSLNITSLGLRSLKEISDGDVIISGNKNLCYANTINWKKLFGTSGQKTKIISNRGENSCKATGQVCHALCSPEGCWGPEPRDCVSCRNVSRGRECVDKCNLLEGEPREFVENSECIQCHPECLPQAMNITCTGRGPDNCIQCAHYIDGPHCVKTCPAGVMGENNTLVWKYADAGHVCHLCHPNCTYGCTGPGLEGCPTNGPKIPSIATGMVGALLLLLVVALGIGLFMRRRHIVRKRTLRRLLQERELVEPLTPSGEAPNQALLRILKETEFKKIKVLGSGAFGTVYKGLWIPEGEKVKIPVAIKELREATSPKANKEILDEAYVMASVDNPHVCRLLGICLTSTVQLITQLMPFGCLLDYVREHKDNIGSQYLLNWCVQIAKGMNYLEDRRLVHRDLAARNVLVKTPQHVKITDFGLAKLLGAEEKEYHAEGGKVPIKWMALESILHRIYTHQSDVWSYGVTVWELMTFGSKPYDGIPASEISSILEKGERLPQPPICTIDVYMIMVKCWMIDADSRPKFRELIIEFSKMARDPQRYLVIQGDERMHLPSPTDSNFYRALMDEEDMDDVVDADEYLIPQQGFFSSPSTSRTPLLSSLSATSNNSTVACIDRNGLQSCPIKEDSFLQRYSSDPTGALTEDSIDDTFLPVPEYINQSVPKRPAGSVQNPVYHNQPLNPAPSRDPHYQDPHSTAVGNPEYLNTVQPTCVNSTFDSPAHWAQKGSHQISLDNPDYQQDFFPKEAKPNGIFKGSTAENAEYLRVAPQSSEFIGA

[8] = biological target: Follistatin-related protein 3 (Homo sapiens) (UniProt O95633); experiment: compounds binding follistatin-related protein 3 – biochemical, small-molecule microarray, 635 nm fluorescence, primary screen (AID 1105); conditions: FSTL3 binding, higher = more signal;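 also: score merges emission near 667 nm and signal to noise per printed spot across three slides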
Follistatin-related protein 3 (Homo sapiens), sequence (O95633 whole entry, looked up): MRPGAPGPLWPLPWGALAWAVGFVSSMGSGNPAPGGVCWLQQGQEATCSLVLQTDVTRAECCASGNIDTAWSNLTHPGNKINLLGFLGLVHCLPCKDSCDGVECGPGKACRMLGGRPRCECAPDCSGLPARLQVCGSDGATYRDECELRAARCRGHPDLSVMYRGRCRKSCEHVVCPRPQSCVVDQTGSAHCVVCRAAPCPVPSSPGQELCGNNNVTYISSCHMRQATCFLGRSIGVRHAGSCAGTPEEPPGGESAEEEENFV

[9] = biological target: Dickkopf-related protein 1 (Homo sapiens) (UniProt O94907); experiment: small molecules binding DKK1 protein – biochemical, small-molecule microarray, 635 nm fluorescence scan, primary screen (AID 1106); conditions: higher = more signal;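 also: score merges emission near 667 nm with signal to noise over three replicate slides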
Dickkopf-related protein 1 (Homo sapiens), sequence (O94907 whole entry, looked up): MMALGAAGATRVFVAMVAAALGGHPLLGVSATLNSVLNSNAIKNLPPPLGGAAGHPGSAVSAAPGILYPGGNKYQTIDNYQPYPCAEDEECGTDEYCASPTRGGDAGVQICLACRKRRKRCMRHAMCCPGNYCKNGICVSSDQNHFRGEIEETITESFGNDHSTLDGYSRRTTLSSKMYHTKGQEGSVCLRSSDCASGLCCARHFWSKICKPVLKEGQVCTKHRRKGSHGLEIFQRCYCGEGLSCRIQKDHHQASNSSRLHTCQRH

[10] = test system: Inhibin beta A chain (activin A); experiment: small molecules binding activin A – biochemical, small-molecule microarray, 635 nm fluorescence scan, primary screen (AID 1107); conditions: INHBA, higher = more signal;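 also: mouse activin A protein probed at 4.33 µg/mL on printed slides; score merges bound-protein fluorescence near 667 nm with spot signal-to-noise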
[11] = test system: Human papillomavirus type 1a protein E7 (residues 44-93); experiment: small molecules binding HPV E7 44-93 – biochemical, small-molecule microarray, residues 44-93, 635 nm fluorescence, primary screen (AID 1108); conditions: fluorescence 635 nm, higher = more signal;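 also: E7 fragment applied at 1 µg/mL in TBST for 1 h at 4 C; score combines spot fluorescence with its signal to noise ratio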
[12] = hepatitis C replication reporter changes, two-sided – Huh7 cells, luciferase reporter, HCV replication inhibitor project, primary screen (AID 1109); conditions: Huh7 HCV replicon luciferase reporter, 48 h; higher = more signal;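 also: huh7 hepatoma cells harbouring a luciferase neomycin HCV replicon reporter; luciferase luminescence as measure of HCV replicon replication; test concentration not given here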
[13] = biological target: Left-right determination factor 2 (Homo sapiens) (UniProt O00292); experiment: small molecules binding LEFTY2 protein – biochemical, small-molecule microarray, 635 nm fluorescence scan, primary screen (AID 1110); conditions: higher = more signal
Left-right determination factor 2 (Homo sapiens), sequence (O00292 whole entry, looked up): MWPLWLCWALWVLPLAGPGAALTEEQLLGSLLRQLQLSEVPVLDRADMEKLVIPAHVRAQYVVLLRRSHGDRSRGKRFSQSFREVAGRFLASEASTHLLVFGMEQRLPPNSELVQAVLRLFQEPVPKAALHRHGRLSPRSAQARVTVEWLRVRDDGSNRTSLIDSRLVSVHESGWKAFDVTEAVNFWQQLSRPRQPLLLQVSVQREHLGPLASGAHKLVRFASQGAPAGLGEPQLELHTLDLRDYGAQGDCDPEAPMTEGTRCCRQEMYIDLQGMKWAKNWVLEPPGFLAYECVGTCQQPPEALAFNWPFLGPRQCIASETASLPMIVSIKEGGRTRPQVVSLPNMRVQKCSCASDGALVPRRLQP

[14] = biological target: Calmodulin-1 (Homo sapiens) (UniProt P0DP23); experiment: small molecules binding calmodulin-1 with EGTA – biochemical, small-molecule microarray, Cy5-labelled CALM1, profiling panel (AID 1111); conditions: Cy5-CALM1 binding fluorescence, higher = more signal;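 also: labelled calmodulin applied in Tris saline Tween buffer holding calcium plus EGTA and DTT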
[15] = biological target: Calmodulin-1 (Homo sapiens) (UniProt P0DP23); experiment: small molecules binding Ca-loaded calmodulin-1 – biochemical, small-molecule microarray, Cy5-labelled CALM1, plus calcium, artefact control for SMM control-protein annotation, profiling panel (AID 1112); conditions: Cy5-CALM1 binding fluorescence, higher = more signal;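 also: score merges spot fluorescence with signal to noise from triplicate slides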
[16] = probe aWnt5a binding to arrayed compounds – biochemical, biotinylated probe, 635/667 nm fluorescence, primary screen (AID 1113); conditions: small-molecule microarray, higher = more signal;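 also: score merges 667 nm fluorescence intensity with signal-to-noise per printed feature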
[17] = probe aShh binding to arrayed compounds – biochemical, biotinylated probe, 635/667 nm fluorescence, primary screen (AID 1114); conditions: small-molecule microarray, higher = more signal;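 also: probe is biotin-labelled aShh protein from a stem cell growth factor screen; measures binding of labelled protein to compounds printed on the slide; score merges feature fluorescence at 667 nm with signal-to-noise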
[18] = probe aNog binding to arrayed compounds – biochemical, biotinylated probe, 635/667 nm fluorescence, primary screen (AID 1115); conditions: small-molecule microarray, higher = more signal;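 also: probe is biotinylated aNog protein used at 0.15 µg/mL for 1 h at 4 C; z-score combines 667 nm fluorescence of each spot with its signal to noise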
[19] = biological target: Torsin-1A-interacting protein 1 (Homo sapiens) (UniProt Q5JTV8); experiment: compound microarray binding of lysate hLAP1 – cell lysate, small-molecule microarray, COS7 lysate, 635/667 nm fluorescence, primary screen (AID 1116); conditions: 635 nm fluorescence, higher = more signal
Torsin-1A-interacting protein 1 (Homo sapiens), sequence (Q5JTV8 whole entry, looked up): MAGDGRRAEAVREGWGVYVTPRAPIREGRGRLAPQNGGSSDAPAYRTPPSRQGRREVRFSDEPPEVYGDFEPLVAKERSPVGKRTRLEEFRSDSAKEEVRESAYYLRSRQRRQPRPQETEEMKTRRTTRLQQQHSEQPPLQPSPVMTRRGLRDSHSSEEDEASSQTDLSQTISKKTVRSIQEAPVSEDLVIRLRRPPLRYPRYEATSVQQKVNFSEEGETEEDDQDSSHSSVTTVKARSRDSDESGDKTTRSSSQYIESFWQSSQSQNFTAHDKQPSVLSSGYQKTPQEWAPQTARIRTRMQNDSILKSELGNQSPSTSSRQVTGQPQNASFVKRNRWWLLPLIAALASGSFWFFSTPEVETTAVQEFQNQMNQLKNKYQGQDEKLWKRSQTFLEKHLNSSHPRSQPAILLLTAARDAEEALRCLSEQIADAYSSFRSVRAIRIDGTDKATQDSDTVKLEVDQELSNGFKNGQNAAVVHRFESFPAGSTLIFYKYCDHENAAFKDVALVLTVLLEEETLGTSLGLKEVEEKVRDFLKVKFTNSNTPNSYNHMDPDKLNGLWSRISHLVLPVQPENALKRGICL

[20] = biological target: Alpha-bungarotoxin (Bungarus multicinctus) (UniProt P60615); experiment: compounds binding labelled alpha-BTX control protein – biochemical, small-molecule microarray, Alexa647 label, 635/667 nm fluorescence, artefact control for SMM control protein annotation, profiling panel (AID 1117); conditions: alpha-BTX-A647 binding fluorescence, higher = more signal
Alpha-bungarotoxin (Bungarus multicinctus), sequence (P60615 whole entry, looked up): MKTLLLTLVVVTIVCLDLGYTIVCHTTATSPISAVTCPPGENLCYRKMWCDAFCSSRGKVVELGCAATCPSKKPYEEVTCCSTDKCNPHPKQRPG

Compound | composite z-score [1] | composite z-score [2] | composite z-score [3] | z-score [4] | composite z-score [5] | composite z-score [6] | composite z-score [7] | composite z-score [8] | composite z-score [9] | composite z-score [10] | composite z-score [11] | z-score [12] | composite z-score [13] | composite z-score [14] | composite z-score [15] | composite z-score [16] | composite z-score [17] | composite z-score [18] | composite z-score [19] | composite z-score [20]
CCOC(=O)[C@H]1[C@@H]2C(=O)N3CCC[C@H]3[C@H](O[Si](C(C)C)(C(C)C)C(C)C)[C@H]2C=C2CCN(S(=O)(=O)c3ccc(C)cc3)C[C@H]21 | 0.779 | -0.341 | -0.535 | -1.73 (inactive) | 1 | 0.938 | 0.586 | 0.766 | 0.593 | 0.141 | 1.28 | -3.6 | 0.637 | 0.791 | -0.185 | -0.0379 | 0.0815 | -0.709 | 0.694 | 0.962
CCC(CC)C(O)C1C=CC2C(=O)N(c3ccccc3)C(=O)C2N1Nc1ccc(C(C)C)cc1 (stereo not given) | 1.23 | 0.789 | 0.948 | -0.0169 (inactive) | 0.663 | 1.17 | 0.0407 | 0.932 | -0.0563 | 0.916 | 1.28 | -0.652 | -0.0146 | 1.04 | 0.419 | -0.0643 | 0.698 | 0.967 | 1.23 | 1.27
C=CCNC(=O)[C@@H]1[C@H]2C(=O)O[C@H](c3ccccc3)[C@H](c3ccccc3)N2[C@H](c2ccc(O)cc2)[C@@]12C(=O)N(C(=O)OCCOC)c1ccc(C#CC3(O)CCCCCC3)cc12 | 0.482 | -0.227 | 0.854 | -0.565 (inactive) | -1.72 | -1.44 | -1.5 | -1.45 | -1.82 | -1.46 | -1.18 | -0.0817 | -2.4 | -0.901 | -0.123 | -0.221 | -0.192 | -0.343 | -1.28 | -1.42
COC(=O)[C@@]1(Cc2ccc(OC)cc2)[C@H]2c3cc(C(=O)N(C)C)n(Cc4ccc(Cl)c(C(F)(F)F)c4)c3C[C@H]2CN1C(=O)c1ccccc1 | 0.546 | 1.45 | 1.49 | 0.524 (inactive) | 0.523 | 0.363 | -0.242 | 0.83 | -1.12 | 0.986 | 1.39 | -2 | -0.566 | 1.41 | 1.12 | 0.235 | 1.19 | 2.18 | 0.535 | 0.99
CN(C)CCCNC(=O)[C@@]1(C)c2ccccc2C(=O)N(Cc2ccccc2)[C@H]1c1ccc(CO)cc1 | 1.71 | -0.719 | 0.683 | 0.711 (inactive) | -0.476 | -0.35 | -1.48 | -0.456 | 0.0494 | 1 | -0.775 | -1.94 | -0.157 | -1.06 | -1.12 | 0.0026 | -0.138 | -0.33 | -0.281 | -0.358
O=C1OCC=C[C@H]2OC34C=CCN(Cn5nnc6ccccc65)C(=O)[C@H]3N(CCCO)C(=O)[C@@H]4[C@@H]12 (stereo not given in full) | -0.0241 | -0.0481 | 0.368 | -1.26 (inactive) | -0.21 | -1.08 | -0.577 | -1.39 | -0.448 | 0.839 | -0.408 | 0.424 | -0.573 | -0.0941 | 0.449 | -0.26 | 0.381 | 0.0517 | 0.529 | -1.11
Cc1cc(C)c(C(O)C2C=CC3C(=O)NC(=O)C3N2Nc2ccc(Cl)cc2Cl)c(C)c1 (stereo not given) | 0.651 | 0.639 | 1.2 | 0.465 (inactive) | 0.871 | 0.753 | 0.253 | 0.95 | -0.0057 | 1.31 | 1.4 | -0.293 | 0.105 | 2.18 | 0.954 | 0.0489 | 0.171 | 1.92 | 1.78 | 1
O=C1NC(=O)C2C1C=CC(C(O)c1c(F)cccc1Cl)N2Nc1ccc(Cl)cc1Cl (stereo not given) | 1.49 | 1.4 | 1.41 | 1.57 (inactive) | 0.185 | 0.249 | -0.391 | 0.0256 | -0.367 | 1.29 | 0.635 | -0.133 | -0.536 | 2.33 | 1.01 | 0.0923 | 0.0782 | 1.42 | 2.71 | 2.76
CC(C)Cc1ccc(CN2CC[C@@H](NC(=O)Nc3ccccc3)C2)cc1 | 1.06 | -0.342 | -0.358 | 2.68 (inactive) | -0.62 | -0.274 | -0.301 | -0.496 | 0.238 | 0.692 | -0.709 | -4.9 | 0.463 | -0.433 | 0.0615 | -0.0202 | -0.221 | -0.164 | -0.311 | 0.166
COC(=O)[C@@]1(Cc2ccc(F)cc2)[C@H]2c3cc(C(=O)N(C)C)n(CCc4ccc(O)c(OC)c4)c3C[C@H]2CN1C(=O)c1ccccc1 | 0.0736 | 2.29 | 0.884 | 0.655 (inactive) | 1.05 | 0.776 | 1.45 | 0.62 | 0.399 | 0.366 | 0.768 | 1.09 | 0.543 | 0.187 | -0.323 | 1.2 | 2.74 | 2.48 | 0.279 | 0.434
COc1ccc(NC(=O)O[C@H]2[C@H](OC(=O)Nc3ccccc3)[C@H](OC(=O)Nc3ccccc3)[C@@H](OC)O[C@@H]2CO)cc1 | 1.58 | 0.891 | 0.816 | -0.0162 (inactive) | 1.27 | 1.07 | -0.171 | 0.806 | 0.426 | 0.593 | 1.25 | -2.76 | 0.249 | 0.692 | -0.17 | 0.161 | 0.163 | -0.413 | 0.634 | 1.12
